# Experimental data taken from PubChem BioAssay (NCI).
# Compounds without any hit were thinned out: in the full panel of roughly 83,000, 20% have a hit.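 Treatment: one concentration, 48 hours, 96-well format. Scoring: percent growth, with anything below 10 considered active.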 Unmarked numbers belong to inactive results. Calls of active or inactive are those of the source.
# Key:
# Experiment in all cases: NCI-60 one-dose screen, 48 h (100 = growth as untreated, 0 = no growth, -100 = all killed)
# Settings in all cases: 10 µM unless noted
# T-47D breast = test system: T-47D breast
# BT-549 breast = test system: BT-549 breast
# MDA-MB-435 melanoma = test system: MDA-MB-435 melanoma
# SW-620 colon = test system: SW-620 colon
# MCF7 breast = test system: MCF7 breast
# HCT-116 colon = test system: HCT-116 colon
# HCC-2998 colon = test system: HCC-2998 colon
# KM12 colon = test system: KM12 colon
Structure (SMILES),growth (T-47D breast),growth (BT-549 breast),growth (MDA-MB-435 melanoma),growth (SW-620 colon),growth (MCF7 breast),growth (HCT-116 colon),growth (HCC-2998 colon),growth (KM12 colon)
Cc1ccc2nc(-c3c(N)n[nH]c3CCCO)[nH]c(=O)c2c1,111%,104%,110%,101%,94.5%,109%,111%,111%
Nc1c(C(=O)Nc2c(Cl)cccc2Cl)sc2nc3c(cc12)CCCCC3,57.7%,52.6%,9.69% (active),46.1%,18.4%,62.3%,57%,53.6%
CN1CCN(CCCOc2ccc3nc(Nc4ccc(C(F)(F)F)c(Cl)c4)ccc3c2)CC1,39.9%,80.9%,-74.9% (active),-70.4% (active),-69.5% (active),0.975% (active),-71.1% (active),-14.3% (active)
O=C(/C=C/CN1CCOCC1)Nc1cc2c(Nc3cccc(Cl)c3F)ncnc2cc1OCCOC(F)F,15.1%,86%,97.2%,90.7%,65.5%,82.9%,86.2%,90.2%
COc1c(NC[C@H]2OC(O)[C@H](O)[C@@H](O)[C@@H]2O)c(=O)c1=O (some centres undefined),95.3%,112%,98%,101%,103%,100%,97.9%,111%
Cc1cccc(-n2c(C)nc3ccc(NC(=O)NCCCl)cc3c2=O)c1,103%,101%,99.2%,97.3%,86.1%,103%,114%,106%
COc1ccc2c(c1)NC(=O)CN2c1nc(C)nc2ccccc12,55.5%,1.24% (active),1.13% (active),22%,14.9%,0.468% (active),16.6%,8.92% (active)
Cc1ccc(S(=O)(=O)NCCCNc2nccc(-c3c(-c4ccccc4)nc4sccn34)n2)cc1,39.9%,38.9%,34%,58.1%,42.8%,15.2%,93.9%,18.6%
CCNCc1ccncc1,96.9%,114%,95.6%,100%,96.6%,104%,99.5%,106%
CCCCOc1nc2c(C)cccc2cc1C1CNC(=O)c2ccccc2N1 (centres undefined),58.4%,74.5%,4.51% (active),42.3%,15.8%,45.9%,101%,56.4%
O=S(=O)(NCCNc1nccc(-c2c(-c3ccccc3)nc3sccn23)n1)c1ccc(O)cc1,41.2%,48.9%,10.5%,30%,18.5%,21.5%,64.9%,21.6%
COc1ccc(/C=C/C(=O)c2ccc(NC(=O)CN3CCN(c4cc5c(cc4F)c(=O)c(C(=O)O)cn5C4CC4)CC3)cc2)cc1,98.7%,92.6%,98.6%,113%,91.9%,25.1%,100%,106%
CC/C=C\C[C@H](O)C/C=C1/C(=O)C(Cl)=C[C@@H]1C/C=C\CCCC(=O)O,56.9%,58.5%,19.3%,2.12% (active),26.3%,-88.6% (active),76.4%,46.4%
Clc1ccc(/C=C/c2nc(N3CCOCC3)c3nc(Cl)c(Cl)cc3n2)cc1,73%,93.6%,98.1%,114%,56.8%,83.7%,94.4%,114%
Cc1cc2c(C(C)C)c(O)c(O)c(C=NCCCCCCC(=O)O)c2c(O)c1-c1c(C)cc2c(C(C)C)c(O)c(O)c(C=NCCCCCCC(=O)O)c2c1O,26.9%,37.8%,27.2%,27.2%,11.7%,17.6%,33.5%,15.7%
Cc1cc(C)c(S(=O)(=O)N2CCN(c3cc4c(cc3F)c(=O)c(C(=O)O)cn4C3CC3)CC2)c(C)c1,62.9%,77.3%,76.1%,79.8%,54%,32.2%,47.7%,60.7%
NC(C(=O)O)C(O)c1ccc(OCc2ccccc2)c(OCc2ccccc2)c1 (centres undefined),88.1%,95%,102%,97%,87.3%,101%,115%,100%
COc1cccc(C2CC(=O)Nc3c2c(C)nn3-c2nc3ccccc3[nH]2)c1OC (centres undefined),64.5%,87.1%,58.5%,77.1%,62.5%,36.2%,120%,67.9%
Cc1cc2c(C(C)C)c(O)c(O)c(C=NCCCCC(=O)O)c2c(O)c1-c1c(C)cc2c(C(C)C)c(O)c(O)c(C=NCCCCC(=O)O)c2c1O,53.9%,41.6%,61%,37.1%,32.8%,33%,40.2%,25.6%
Cc1c(C2=NNC(c3ccc4c(c3)OCO4)C2)[n+]([O-])c2ccccc2[n+]1[O-] (centres undefined),92.3%,91%,108%,98.4%,92.8%,99.2%,84.2%,113%
CCN(Cc1ccc(CN(CC)C(=O)C(Br)Br)cc1)C(=O)C(Br)Br,27.9%,36%,22.3%,21.6%,24.4%,-21% (active),18.8%,4.49% (active)
CCCCNC(=O)NS(=O)(=O)c1ccc(N2N=C(c3ccc(C)cc3C)CC2c2ccc(OC)cc2)cc1 (centres undefined),75%,49.9%,9.96% (active),75.9%,48.7%,51.6%,58.6%,48%
O=C1CCC/C=C\C[C@H]2C=CC(=O)/C2=C/C[C@H](C/C=C\CC(F)(F)F)O1,6.6% (active),-18% (active),-22.8% (active),-15.7% (active),6.19% (active),-51.4% (active),-83.7% (active),-71.3% (active)
Cc1ccc(Oc2nc3ccccc3cc2-c2nnc(Cn3c(COc4ccccc4)nc4ccccc43)o2)cc1,48.9%,14.7%,50.8%,18.1%,11.6%,-2.01% (active),64.5%,16.7%
Cc1cc(Nc2nc(-c3ccc(F)cc3)nc3ccccc23)n[nH]1,29.3%,72.9%,31.2%,48.8%,23.8%,28.5%,67.3%,14.8%
CN(C)CCCNC(=O)C(c1ccccc1)c1ccccc1,87.9%,106%,108%,100%,96.3%,94.3%,99.1%,111%
COc1ccc2c(c1)C=CC(C#N)N2C(=O)c1ccccc1 (centres undefined),69.8%,0.256% (active),-52.4% (active),21.6%,15%,8.13% (active),18.6%,13.4%
Cc1ccnc2nc(C(=O)OCC(=O)Nc3ccc(-c4ccccc4)cc3)nn12,111%,96.3%,107%,109%,105%,96%,105%,119%
